Results taken from PubChem BioAssay (NCATS).
Several values for one entry are separate records, joined by “and”; a condition that tells them apart may be missing. Equal values may be shown once. Results filed as inconclusive are left out. Where a call stands in place of a potency, no number is given. Activity calls are given as the source filed them. Calls come from the whole dose curve.

Experiments:
[1] = Cytotoxicity counterscreen for inhibitors of SARS-CoV-2 cell entry (AID 1645845); note: nearly all actives have a fitted effect of over 50% in size
Summary of the method: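 48 h compound treatment (after 1 h preincubation), HEK293-ACE2 cells, 37 C/5% CO2; ATP luminescence endpoint; normalized to cell wells and media blanks.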

[2] = Primary qHTS to identify inhibitors of SARS-CoV-2 cell entry (AID 1645846); conditions: activity change, negative = inhibition: at 57.1 µM (top of the series) unless noted; note: nearly all actives have a fitted effect of over 45% in size
Summary of the method: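 Using luciferase-reporting pseudoviruses carrying Wuhan-Hu-1 spike, the screen tracks entry into stably ACE2-expressing cells over 48 hr. Activity is expressed relative to spike particles versus particles lacking any fusion protein.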
Potency is the fitted concentration of half-maximal effect.

Row | SMILES | Potency [1] | Potency [2] | activity change, negative = inhibition [2]
1 | COc1cc(OC)cc(OC)c1 | inactive | inactive | 
2 | Cc1ncc(COP(=O)(O)O)c(C=O)c1O | inactive |  | 
3 | c1ccc(CN(CC2=NCCN2)c2ccccc2)cc1 | inactive | inactive | 
4 | COCc1c(C(C)C)nc(C(C)C)c(/C=C/[C@@H](O)C[C@@H](O)CC(=O)O)c1-c1ccc(F)cc1 | inactive |  | 
5 | C[C@H]1NCc2cc(-c3ccc4c(=O)c(C(=O)O)cn(C5CC5)c4c3OC(F)F)ccc21 | inactive |  | -12.7% [at 27.1 µM]
6 | Cc1ccc(C(C)OC(=O)C2(C)CCC(C(=O)O)C2(C)C)cc1 (stereo not given) | inactive |  | -10.3%
7 | C=C1c2cccc(O)c2C(O)=C2C(=O)[C@]3(O)C(O)=C(C(N)=O)C(=O)[C@@H](N(C)C)[C@@H]3[C@@H](O)[C@H]12 | inactive |  | 
8 | COc1ccc(CN(CCN(C)C)c2ncccn2)cc1 | inactive |  | 
9 | Cn1c(=O)c2c(ncn2C)n(C)c1=O | inactive |  | 0.143% and -10.1%
10 | O=C(NN1CCCC1)NS(=O)(=O)c1ccc(Cl)cc1 | inactive | inactive | 
11 | CN(C)C(=O)Oc1cccc([N+](C)(C)C)c1 | inactive |  | -1.02%
12 | CC(C)N=C(N)/N=C(\N)Nc1ccc(Cl)cc1 | inactive | inactive | 
13 | CCCCCCc1ccc(O)cc1O | inactive |  | -11.8%
14 | Nc1c2c(nc3ccccc13)CCCC2 | inactive |  | 
15 | CC(=O)CCC(=O)O | inactive | inactive | 
16 | Nc1ccn([C@H]2CC[C@@H](CO)O2)c(=O)n1 | inactive | inactive | 
17 | CNC1CCCN(c2c(F)cc3c(=O)c(C(=O)O)cn(C4CC4)c3c2OC)C1 (stereo not given) | inactive |  | -27.9% and -16.1%
18 | CN(C)[C@@H](CCOc1cccc2ccccc12)c1ccccc1 | inactive | 10 µM (active) | 
19 | O=C(Nc1ccc(S(=O)(=O)N2CCOCC2)cc1)c1cc(Cl)ccc1NS(=O)(=O)c1ccc(Cl)s1 | inactive |  | 
20 | NC1=NCC2c3ccccc3Cc3ccccc3N12 (stereo not given) | inactive |  | 
21 | COc1nc(C)nc(Cl)c1NC1=NCCN1 | inactive | inactive | 

Row | SMILES | Potency [1] | Potency [2] | activity change, negative = inhibition [2]
22 | CN1CCCCC1CCN1c2ccccc2Sc2ccc(S(C)=O)cc21 (stereo not given) | inactive |  | 
23 | CCC(CN)=C(c1ccccc1)c1ccccc1 | inactive |  | 
24 | CO[C@@H]1[C@@H](O[C@@H]2O[C@H](C)[C@@H](O[C@H]3C[C@@](C)(O)[C@@H](O)[C@H](C)O3)[C@H](N(C)C)[C@H]2O)[C@@H](CC=O)C[C@@H](C)[C@@H](O[C@@H]2CC[C@H](N(C)C)[C@@H](C)O2)/C=C/C=C/C[C@@H](C)OC(=O)C[C@H]1OC(C)=O | inactive |  | 
25 | O=C(Nc1ccc([N+](=O)[O-])cc1)Nc1ccc([N+](=O)[O-])cc1 | inactive |  | 
26 | COc1cc(C(=O)OCCCN2CCCN(CCCOC(=O)c3cc(OC)c(OC)c(OC)c3)CC2)cc(OC)c1OC | inactive |  | 
27 | OCC(CO)N[C@H]1C[C@](O)(CO)[C@@H](O)[C@H](O)[C@H]1O | inactive | inactive | 
28 | Cc1c(-c2ccccc2)oc2c(C(=O)OCCN3CCCCC3)cccc2c1=O | inactive |  | -5.61%
29 | O=C(O)CNC(=O)c1ccccc1I | inactive |  | -21.9%
30 | CCOC(=O)n1ccn(C)c1=S | inactive | inactive | 
31 | CC(=O)Oc1c(C)c(C)c2c(c1C)CC[C@@](C)(CCC[C@H](C)CCC[C@H](C)CCCC(C)C)O2 | inactive | inactive | 
32 | CCCCOc1ccc(OCCCN2CCOCC2)cc1 | inactive | inactive | 
33 | C[C@H](O)C(=O)Nc1c(I)c(C(=O)NC(CO)CO)c(I)c(C(=O)NC(CO)CO)c1I | inactive |  | 4.46%
34 | Cc1nc(C2CCCCC2)c(-c2ccc(S(N)(=O)=O)c(F)c2)o1 | inactive | inactive | 
35 | CC1(C)O[C@@H]2C[C@H]3[C@@H]4C[C@H](F)C5=CC(=O)C=C[C@]5(C)[C@H]4[C@@H](O)C[C@]3(C)[C@]2(C(=O)CO)O1 | inactive |  | 12.8% and -23.3%
36 | Cc1[nH]c(=O)c(C#N)cc1-c1ccc2nccn2c1 | inactive | inactive | 
37 | CN(C)C(=S)SC(=S)N(C)C | 3.55 µM (active) | 1 µM (active) | 
38 | O=C(OCC(O)CO)c1ccccc1Nc1ccnc2cc(Cl)ccc12 (stereo not given) | inactive |  | -18.4%
39 | Cc1c(C)c2c(c(C)c1OC(=O)CCC(=O)OCCO)CC[C@@](C)(CCC[C@H](C)CCC[C@H](C)CCCC(C)C)O2 | inactive | 28.2 µM (active) | 
40 | COc1ccccc1N1CCN(CCCNc2cc(=O)n(C)c(=O)n2C)CC1 | inactive |  | -0.464%
41 | COc1cc(NS(=O)(=O)c2ccc(N)cc2)ncn1 | inactive | inactive | 
